Source: PubChem BioAssay (National Center for Advancing Translational Sciences (NCATS))
Only some compounds are listed: those with a hit (about 7.5% of all), similar ones and a draw of the others.
Rab9 prom act: activates the Rab9 promoter | Huh7 Rab9 promoter-luciferase reporter, luminescence, 24 h | Potency, µM (doses to about 9.22 µM), for the others: top-dose activation, negative = inhibition, actives largely listed as activators | hit rate 2.8% among 320,000 | AID 485297; note: % of control where 0% means no effect; nearly all actives have a fitted effect of over 60% in size
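Luminescence from Amplite-detected luciferase (10 minutes, ambient) reports Rab9 promoter activation. Before that, stable Rab9-luciferase Huh7 cells (1500/well, reduced-serum OP-MEM I plus 10% FBS) were exposed to compound for 24 hours at 37C.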
SMN2 splice up: enhancers of SMN2 splice variant expression | HEK293 SMN2-luciferase splicing reporter, luminescence, 30-36 h | Potency, µM (titrated, usually from 46.1 µM), without a hit: top-dose activity change, positive = activation, most hits filed as activators | hit rate 2.8% among 210,000 | AID 1458; note: % of control where 0% means no effect; nearly all actives have a fitted effect of over 55% in size
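HEK293 cells carry an SMN2 minigene-luciferase reporter in which exon 7 inclusion puts luciferase in frame. Cells were seeded at 2000 cells/well, attached for 10-12 hours, then exposed to compounds for 30-36 hours at 37C before ONE-Glo luminescence.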
Luc counter: blocks Kinase-Glo luciferase, a counter-screen artifact. hit rate 0.28% among 200,000. AID 1379. Potency, µM (top dose mostly 38.3 µM), inactives show at the top dose activity change, negative = inhibition, hits mostly inhibitors. Q27757. Kinase-Glo luciferase, ATP luminescence, 8 min; note: % is set by controls: 0 for no effect and ±100 for the full control effect; nearly all actives have a fitted effect of over 60% in size
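Light output from Kinase-Glo luciferase with luciferin and 10 uM ATP in 50 mM imidazole pH 7.2, KCl, MgCl2, Tween 20, BSA; compound pin-delivered, 8-min ambient incubation, then luminescence read.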
ELG1 genotoxic: genotoxicity induction in ELG1-luciferase HEK293T cells | Potency, µM (titrated, usually from 46 µM), without a hit: at the highest dose activity change, positive = activation, actives largely listed as activators | HEK293T ELG1-luciferase reporter, luminescence, 16 h | hit rate 1.3% among 330,000; note: % of control where 0% means no effect; nearly all actives have a fitted effect of over 60% in size
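Luminescence read-out: rising ELG1-luciferase signal, reflecting elevated ELG1 protein under genetic stress, flags genotoxic compounds. Cells were treated for 16 hr at 37 °C before ONE-Glo detection.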
FLuc modulator: inhibits or activates purified firefly luciferase, miR-21 counter-screen | P08659 | AID 588342 | Potency, µM (doses to about 57.5 µM), inactives show at the top dose activity change, negative = inhibition, most hits filed as inhibitors | purified FLuc, Km substrates, luminescence inhibition | hit rate 6.9% among 360,000;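 note: plate controls were vehicle for no effect and reference inhibitor for full effect; nearly all actives have a fitted effect of over 55% in size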
Target sequence (P08659 whole entry, looked up): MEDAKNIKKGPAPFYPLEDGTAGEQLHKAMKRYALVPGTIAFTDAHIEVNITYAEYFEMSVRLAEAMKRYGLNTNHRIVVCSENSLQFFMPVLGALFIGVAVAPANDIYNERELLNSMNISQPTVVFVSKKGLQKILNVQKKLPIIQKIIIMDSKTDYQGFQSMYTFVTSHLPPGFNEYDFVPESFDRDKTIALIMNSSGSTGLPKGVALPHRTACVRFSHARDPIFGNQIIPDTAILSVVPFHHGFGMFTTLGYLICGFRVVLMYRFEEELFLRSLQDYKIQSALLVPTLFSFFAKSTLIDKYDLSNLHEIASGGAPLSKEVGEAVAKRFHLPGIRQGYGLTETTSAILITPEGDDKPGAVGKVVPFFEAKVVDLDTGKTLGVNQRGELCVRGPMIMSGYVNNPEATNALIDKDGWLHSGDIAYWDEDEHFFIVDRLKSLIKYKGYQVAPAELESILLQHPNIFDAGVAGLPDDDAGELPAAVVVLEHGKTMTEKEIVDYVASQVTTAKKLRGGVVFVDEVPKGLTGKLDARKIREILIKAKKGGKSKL
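Biochemical qHTS of compounds, final roughly 60 µM downward over six points, against 10 nM purified firefly luciferase using Km concentrations of substrates (10 uM D-luciferin, 10 uM ATP) in Tris acetate pH 7.5 buffer; luminescence output.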
NPC1 prom act: activates the NPC1 promoter; Potency, µM (highest dose often 9.22 µM), inactives show top-dose activation, usual class: activators; hit rate 2.4% among 320,000; Huh7 NPC1 promoter luciferase reporter, 24 h; note: % of control where 0% means no effect; nearly all actives have a fitted effect of over 60% in size
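Huh7 reporter cells (NPC1 promoter driving luciferase) are dosed with compound for 24 h at 37 °C, 5% CO2; luciferase detection reagent is then added and luminescence measured after 10 min at ambient temperature.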
Active calls of the source: *; ? = inconclusive; / = no result given; [ ] = dose if it differs, or a comment. Calls come from the whole dose curve; as a rule, active = well fitted curve in the direction sought with a large enough effect; inconclusive = small, poorly fitted or top-dose-only effect, or another doubt; inactive = no such curve, though single readings can be large; an effect the other way counts as inactive or inconclusive. Potency is the fitted concentration of half-maximal effect.

SMILES	Rab9 prom act	SMN2 splice up	Luc counter	ELG1 genotoxic	FLuc modulator	NPC1 prom act
O=C(N/N=C/c1cccnc1)c1ccco1	8%	/	/	1%	-15%	11%
O=C(Nc1ccccc1C(=O)O)c1ccc2c(c1)C(=O)N(c1cccc([N+](=O)[O-])c1)C2=O	-7%	/	/	0%	27µM*	1%
CCOc1ccc(C2CC(=O)Nc3c2c(=O)[nH]c2ncnn32)cc1 (stereo not drawn)	/	-3%	/	/	-7%	/
O=C(CCc1nnc(CCCCc2ccccc2)o1)NCCN1CCOC1=O	0%	/	-2%	15%	17µM*	2%
COc1ccc(C(=O)Nc2cccc(/C=C/c3nc4ccccc4c(=O)[nH]3)c2)cc1	3.2µM*	/	/	-4%	?	27%
Cc1cc(/C=N/NC(=O)c2cccs2)c(C)n1-c1ccccc1	0.79µM*	?	-3%	?	0.085µM*	0.63µM*
COc1ccc(N(CC(=O)N2CCN(c3ccc(F)cc3)CC2)S(=O)(=O)c2c(C)nn(C)c2C)cc1	/	-4%	/	/	-2%	/
Fc1ccc(Cc2cn3cc(-c4ccc(F)cc4)nc3s2)cc1	/	3.2µM*	/	/	0.3µM*	/
Cc1ccc(-c2cc(C(=O)N/N=C/c3ccc([N+](=O)[O-])o3)c3ccccc3n2)o1	?	/	/	-5%	0.3µM*	?
CCCn1c(SCc2nc(-c3ccc(OC)c(OC)c3)no2)nnc1-c1ccccc1	/	-24%	/	/	-3%	/
CC(C)CSc1nnc2c(n1)[nH]c1ccccc12	0.71µM*	2.2µM*	-10%	0.65µM*	0.67µM*	3.5µM*
O=C(Nc1ccc(OCc2ccccc2)cc1)Nc1ccccc1C(=O)NCCCN1CCOCC1	5%	/	/	6%	19µM*	1%
CC(C)OCCCNc1ncnc2c1cnn2-c1ccccc1	0.45µM*	-10%	-5%	-1%	4.3µM*	1.4µM*
Cc1nc(N2CCCC2)ncc1C(=O)NCc1ccc(Cl)cc1	/	/	/	/	0%	/
Nc1sc(-c2ccccc2)c(Cc2ccccc2)c1C(=O)O	-1%	-53%	0%	1%	17µM*	-5%
O=C(Nc1ccc2c(c1)OCO2)c1cc(-c2ccc(O)cc2)on1	?	/	/	?	?	3.5µM*
CCOc1cccc2cc(-c3nc(-c4ccccc4C)no3)c(=O)oc12	/	/	/	/	0.54µM*	/
CC(=O)c1ccc(C(=O)N2CCCC(CNC(=O)c3ccccc3Cl)C2)cc1 (stereo not drawn)	8%	/	/	6%	-4%	-1%
COCCn1c(C)cc(/C=C(\C#N)C(=O)OCC(=O)Nc2ccc(S(N)(=O)=O)cc2)c1C	-1%	/	/	8%	-1%	-1%
Cc1c(CC(=O)NC(C)C)c(=O)oc2cc3c(cc12)CCC(C)(C)O3	3.2µM*	/	/	14%	?	?
O=C(O)CNc1ncccc1[N+](=O)[O-]	2%	3%	-1%	0%	0%	2%
COc1cccc(/C=C/C(=O)NNC(=O)c2ccncc2)c1	-1%	/	/	0%	?	0%
O=c1c2c3c(sc2nc2sc(C4CC4)nn12)CCCC3	4µM*	7.9µM*	-5%	5.8µM*	3µM*	2.5µM*
Cc1ccc(NC(=O)C2COc3ccccc3O2)c(C)c1 (stereo not drawn)	4%	/	/	11%	?	27%
CCN1CCN(Cc2ccc(NC(=O)Nc3ccc(OC)cc3)cc2)CC1	28%	19%	0%	?	?	17%
SMILES	Rab9 prom act	SMN2 splice up	Luc counter	ELG1 genotoxic	FLuc modulator	NPC1 prom act
CCn1c(/C=C/c2ccccc2)nc2ccccc21	1.3µM*	7.1µM*	10µM*	?	0.6µM*	2µM*
Cc1ccc(NC(=O)Cn2c(=O)ccc3cc(S(=O)(=O)N4CCCC4)ccc32)cc1C	/	/	/	/	-2%	/
Cc1ccc2nc(-c3ccc(NC(=O)COCC(=O)O)cc3)sc2c1	?	/	/	?	1.2µM*	?
O=c1c(Cl)c(N2CCN(c3ccc(F)cc3)CC2)cnn1-c1nc2ccccc2s1	?	13µM*	-3%	?	19µM*	29%
Cc1oc2ncnc(N3CCCCC3)c2c1C(=O)Nc1cccc(Cl)c1C	/	/	/	/	-6%	/
Cc1ccc(C2CCN(C(=O)c3cnn(-c4ccc(C)c(C)c4)c3C3CCN(C(=O)OC(C)(C)C)CC3)C2)cc1 (stereo not drawn)	/	/	/	/	2%	/
COc1ccc(C(=O)Cc2cc3ccccc3oc2=O)cc1	?	/	/	?	12µM*	3.5µM*
CN1CCN(c2ccc(NC(=O)C(C)(c3ccccc3)c3ccccc3)cc2)CC1	0%	/	/	-3%	1%	-5%
COCCCN(C(C)=O)c1nc(-c2ccccc2)cs1	?	/	-4%	13µM*	?	29%
O=C(NCc1cccc(Br)c1)c1cnn(-c2ccc(F)cc2)c1-n1cccc1	/	/	/	/	-19%	/
CCN(CC)c1ccc(C2C(C(=O)Nc3ccccc3C)=C(C)Nc3ncnn32)cc1 (stereo not drawn)	/	/	/	/	6%	/
CCOC(=O)c1c(C)[nH]c(CCC(=O)NCc2ccc(N(C)C)cc2)c1C	/	/	/	/	-12%	/
COc1ccc(N=C2C(=Nc3ccc(OC)cc3)N(c3ccc(OC)cc3)C(=S)N2C(=O)c2ccc(OC)cc2)cc1	3%	4%	-3%	0%	?	0%
COc1ccc(CNC(=O)C2CCN(c3nc4ccccc4[nH]3)CC2)c(OC)c1	/	/	/	/	-3%	/
Cc1cc(C(=O)N/N=C2\CC(=O)c3ccccc32)c(C)n1-c1ccccc1	3.5µM*	10µM*	-24%	?	2.7µM*	?
O=C(Nc1cccc(Cl)c1)c1ccc2c(c1)OCCO2	1.8µM*	/	/	2.1µM*	1.1µM*	1.3µM*
CCOC(=O)c1cc(-c2ccc(C)cc2)nn1Cc1ccccc1	/	?	/	/	7.6µM*	/
COC(=O)c1ccc(Cl)cc1NC(=O)N(Cc1ccc(OC)cc1)C1CCN(C(C)=O)CC1	/	/	/	/	-2%	/
COC(=O)c1ccc(C#Cc2ccccc2)o1	17%	/	/	14%	17µM*	19%
CC(Cc1cccs1)NC(=S)Nc1ccccc1 (stereo not drawn)	-9%	-28%	-2%	1%	-16%	2%
Cc1cc(=O)n2nc(N3CCC(C(=O)Nc4ccc(Br)cc4F)CC3)sc2n1	/	-6%	/	/	-8%	/
COc1ccc(N2CC(NC(=O)c3ccco3)CC2=O)cc1OC (stereo not drawn)	/	/	/	/	0%	/
